# Results published in PubChem BioAssay (Tox21).
# “And” between values parts separate entries of the source, which are not always exact repeats. Equal entries are not always repeated. Unmarked numbers belong to inactive results. Results filed as inconclusive are left out. A call without a number means that no potency is given here. The source made the active and inactive calls. Unless noted, the call rests on the fitted dose curve; in most records, active means well fitted curve in the direction sought with a large enough effect in the repeat runs; inconclusive means weak or mixed curves; inactive means no such curve, though single readings can be large; an effect the other way counts as inactive or inconclusive.
# What was measured:
# [1] = qHTS assay to test for compound auto fluorescence at 535 nm (green) in HEK293 cells (AID 720680)
# [2] = qHTS assay to test for compound auto fluorescence at 460 nm (blue) in HEK293 cell free culture (AID 720681)
# Outline: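 Blue fluorescence (Ex 405/Em 460 nm, triamterene-equivalent) was read immediately after pin transfer of compound or DMSO into medium (DMEM, 10% FBS) without cells.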
# [3] = qHTS assay to test for compound auto fluorescence at 535 nm (green) in HEK293 cell free culture (AID 720682)
# Outline: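 Green-channel intensity (Ex/Em 485/535 nm) was recorded from compound-treated wells containing only DMEM with 10% FBS. Fluorescein provided the equivalency standard.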
# [4] = qHTS assay to test for compound auto fluorescence at 590 nm (red) in HEK293 cell free culture (AID 720683)
# Outline: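 Red-channel autofluorescence of compounds in culture medium (DMEM, 10% FBS), no cells, measured at 540/590 nm. Rose Bengal sodium is the reference fluorophore for equivalence.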
# [5] = qHTS assay to test for compound auto fluorescence at 590 nm (red) in HepG2 cell free culture (AID 720684)
# Outline: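 Plate contents were MEM with 10% FBS plus test compound or DMSO, no cells. Fluorescence was recorded with 540 nm excitation and 590 nm emission.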
# [6] = qHTS assay to test for compound auto fluorescence at 460 nm (blue) in HepG2 cell free culture (AID 720685)
# Outline: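 Compound (23 nL) or DMSO pinned into cell-free MEM with 10% FBS; blue fluorescence read at 405/460 nm excitation/emission, expressed as auto-fluorescence equivalency to triamterene.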
# [7] = qHTS assay to test for compound auto fluorescence at 535 nm (green) in HepG2 cell free culture (AID 720686)
# [8] = qHTS assay to test for compound auto fluorescence at 460 nm (blue) in HepG2 cells (AID 720687)
# Outline: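 Blue-channel autofluorescence (Ex/Em 405/460 nm, triamterene-equivalent) was measured after 1 hr compound exposure at 37 C, 5% CO2. Cells were HepG2, plated overnight at 37 C in MEM plus 10% FBS.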
# [9] = molecular target: Glucocorticoid receptor (Homo sapiens) (UniProt P04150); experiment: qHTS assay to identify small molecule agonists of the glucocorticoid receptor (GR) signaling pathway (AID 720691; active means well fitted activation curve with a large enough effect in the signal ratio in the repeat runs, not every such curve was filed as active; the % refers to the signal ratio); conditions: GR-bla HeLa, beta-lactamase reporter ratio, 18 h; activation: at 62.4 µM (top of the series)
# Glucocorticoid receptor (Homo sapiens), sequence (P04150 whole entry, looked up): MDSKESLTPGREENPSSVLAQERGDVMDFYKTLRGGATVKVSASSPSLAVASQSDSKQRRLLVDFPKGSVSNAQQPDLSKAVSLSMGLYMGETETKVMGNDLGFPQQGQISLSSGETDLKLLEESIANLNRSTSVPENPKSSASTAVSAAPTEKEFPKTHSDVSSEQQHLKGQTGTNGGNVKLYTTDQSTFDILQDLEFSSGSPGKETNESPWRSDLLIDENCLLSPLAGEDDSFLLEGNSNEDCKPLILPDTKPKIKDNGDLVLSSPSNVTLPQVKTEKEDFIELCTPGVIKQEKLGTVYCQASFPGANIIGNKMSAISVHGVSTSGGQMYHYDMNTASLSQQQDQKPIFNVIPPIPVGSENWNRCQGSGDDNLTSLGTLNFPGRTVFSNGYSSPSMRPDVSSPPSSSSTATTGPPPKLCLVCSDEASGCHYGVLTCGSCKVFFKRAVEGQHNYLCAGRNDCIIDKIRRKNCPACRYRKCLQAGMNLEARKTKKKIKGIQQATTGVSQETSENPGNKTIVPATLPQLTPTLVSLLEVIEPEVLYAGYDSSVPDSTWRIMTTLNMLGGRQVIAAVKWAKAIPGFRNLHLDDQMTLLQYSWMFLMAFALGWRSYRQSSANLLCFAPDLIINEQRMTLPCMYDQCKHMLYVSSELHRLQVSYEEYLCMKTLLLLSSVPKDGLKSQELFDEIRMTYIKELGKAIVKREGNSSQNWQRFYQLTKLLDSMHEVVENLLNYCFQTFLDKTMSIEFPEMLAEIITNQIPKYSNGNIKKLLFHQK
# Outline: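 Agonist mode in a HeLa line carrying a GRE-controlled beta-lactamase reporter. Compounds act for 18 h at 37 C before a 2 h room-temperature FRET substrate step and fluorescence reading.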
# [10] = molecular target: Glucocorticoid receptor (Homo sapiens) (UniProt P04150); experiment: qHTS assay to identify small molecule antagonists of the glucocorticoid receptor (GR) signaling pathway (AID 720692; active means well fitted inhibition curve with a large enough effect in the signal ratio in the repeat runs, not every such curve was filed as active; the % refers to the signal ratio)
# Outline: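 Cells plated, rested 4 h at 37 C/5% CO2; compounds in DMSO pin-transferred; dexamethasone added to 5 nM final; 18 h at 37 C; B/G FRET substrate added, 2 h room temperature; fluorescence measured.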
# [11] = qHTS assay to identify small molecule antagonists of the glucocorticoid receptor (GR) signaling pathway - cell viability counter screen (AID 720693); further: nearly all actives have a fitted effect of over 55% in size; further: potency means the concentration at half of the fitted maximal effect
# [12] = qHTS assay for identifying genotoxic compounds that show differential cytotoxicity against isogenic chicken DT40 cell lines with known DNA damage response pathways - wild type cell line (AID 743012); further: nearly all actives have a fitted effect of over 60% in size; further: potency means the concentration at half of the fitted maximal effect
# Outline: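 Cells (DT40 wild type, 300/well) are treated with DMSO-dissolved compounds after a ~0.5 h pre-incubation and kept 40 h at 37 C/5% CO2. Viability is then measured by CellTiter-Glo luminescence following 30 min at room temperature.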
# [13] = qHTS assay for identifying genotoxic compounds that show differential cytotoxicity against isogenic chicken DT40 cell lines with known DNA damage response pathways - Rev3 mutant cell line (AID 743014); further: nearly all actives have a fitted effect of over 55% in size; further: potency means the concentration at half of the fitted maximal effect
# [14] = qHTS assay for identifying genotoxic compounds that show differential cytotoxicity against isogenic chicken DT40 cell lines with known DNA damage response pathways - Rad54/Ku70 mutant cell line (AID 743015); further: nearly all actives have a fitted effect of over 60% in size; further: potency means the concentration at half of the fitted maximal effect
# [15] = qHTS assay to identify small molecule antagonists of the androgen receptor (AR) signaling pathway - cell viability counter screen (AID 743033; further: nearly all actives have a fitted effect of over 45% in size)
# [16] = qHTS assay to identify small molecule antagonists of the androgen receptor (AR) signaling pathway using the MDA cell line - cell viability counter screen (AID 743041; further: nearly all actives have a fitted effect of over 45% in size; further: potency means the concentration at half of the fitted maximal effect)
# Outline: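 R1881-driven MDA-kb2 AR-luc cells, 3,000/well, were dosed with library compounds for 16 h; cell health came from CellTiter-Fluor fluorescence in the reporter wells.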
# [17] = qHTS assay to identify small molecule antagonists of the thyroid receptor (TR) signaling pathway - cell viability counter screen (AID 743064); further: nearly all actives have a fitted effect of over 50% in size; further: potency means the concentration at half of the fitted maximal effect
# Outline: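 In rat pituitary GH3.TRE-Luc reporter cells co-exposed to compound and 1 nM T3 for 23.5 h, cytotoxicity was assessed with CellTiter-Fluor in the same wells, read by fluorescence.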
# [18] = molecular target: Androgen receptor (Homo sapiens) (UniProt P10275); experiment: qHTS assay to identify small molecule antagonists of the androgen receptor (AR) signaling pathway (AID 743035; active means well fitted inhibition curve with a large enough effect in the signal ratio in the repeat runs, not every such curve was filed as active; the % refers to the signal ratio)
# Androgen receptor (Homo sapiens), sequence (P10275 whole entry, looked up): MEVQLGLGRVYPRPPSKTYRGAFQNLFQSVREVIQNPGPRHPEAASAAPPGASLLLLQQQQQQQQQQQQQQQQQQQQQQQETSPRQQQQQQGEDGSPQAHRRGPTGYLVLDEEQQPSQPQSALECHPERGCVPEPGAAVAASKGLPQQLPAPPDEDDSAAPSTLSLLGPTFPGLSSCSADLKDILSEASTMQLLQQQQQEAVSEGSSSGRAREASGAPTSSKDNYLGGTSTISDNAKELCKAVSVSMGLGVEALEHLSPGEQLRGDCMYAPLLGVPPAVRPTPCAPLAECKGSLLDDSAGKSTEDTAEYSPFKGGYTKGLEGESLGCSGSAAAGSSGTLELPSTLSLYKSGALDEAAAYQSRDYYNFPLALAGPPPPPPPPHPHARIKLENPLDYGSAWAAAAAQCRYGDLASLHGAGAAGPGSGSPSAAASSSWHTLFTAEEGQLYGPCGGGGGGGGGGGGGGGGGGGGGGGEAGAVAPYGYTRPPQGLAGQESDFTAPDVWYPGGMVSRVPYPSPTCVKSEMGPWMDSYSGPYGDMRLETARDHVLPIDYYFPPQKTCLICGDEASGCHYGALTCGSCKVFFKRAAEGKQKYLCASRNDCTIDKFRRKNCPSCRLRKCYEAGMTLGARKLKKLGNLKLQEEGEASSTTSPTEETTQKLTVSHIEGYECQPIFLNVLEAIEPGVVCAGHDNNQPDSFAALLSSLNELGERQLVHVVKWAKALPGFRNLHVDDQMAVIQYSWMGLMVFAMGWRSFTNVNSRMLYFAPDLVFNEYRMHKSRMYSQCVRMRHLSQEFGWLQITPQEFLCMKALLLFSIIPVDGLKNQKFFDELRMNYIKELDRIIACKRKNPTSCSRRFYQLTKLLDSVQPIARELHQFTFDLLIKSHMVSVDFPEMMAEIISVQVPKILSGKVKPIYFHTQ
# Outline: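 Antagonism is scored as loss of R1881-driven beta-lactamase reporter expression in HEK293 cells carrying the reporter under a UAS element, after 16 h co-treatment at 37C and a 2 h room-temperature FRET substrate read.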
# [19] = molecular target: Androgen receptor (Homo sapiens) (UniProt P10275); experiment: qHTS assay to identify small molecule antagonists of the androgen receptor (AR) signaling pathway using the MDA cell line (AID 743042; further: nearly all actives have a fitted effect of over 55% in size; further: potency means the concentration at half of the fitted maximal effect)
# Outline: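 Antagonist mode: compounds plus R1881 agonist added to MDA-kb2 AR-luc cells, incubated 16 h at 37C. Luciferase reporter luminescence quantified, with multiplexed CellTiter-Fluor readout for cell viability.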
# [20] = molecular target: Androgen receptor (Homo sapiens) (UniProt P10275); experiment: qHTS assay to identify small molecule agonists of the androgen receptor (AR) signaling pathway using the MDA cell line (AID 743040; further: nearly all actives have a fitted effect of over 20% in size)
# Outline: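 After a 5 h incubation at 37C and 0% CO2, MDA-kb2 reporter cells were dosed with compounds in DMSO and kept 16 h under the same conditions. Luciferase activity was then read as luminescence with ONE-Glo.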
smiles,measurement,setting,value
CCCCCCCCCC(=O)N(C)C,Potency,[1],inactive
same,Potency,[2],inactive
same,Potency,[3],inactive
same,Potency,[4],inactive
same,Potency,[5],inactive
same,Potency,[6],inactive
same,Potency,[7],inactive
same,Potency,[8],inactive
same,Potency,[9],inactive
same,Potency,[10],inactive
same,Potency,[11],inactive
same,Potency,[12],inactive
same,Potency,[13],inactive
same,Potency,[14],inactive
same,Potency,[15],inactive
same,Potency,[16],inactive
O=S(=O)(O)CCCN1CCOCC1,Potency,[1],inactive
same,Potency,[2],inactive
same,Potency,[3],inactive
same,Potency,[4],inactive
same,Potency,[5],inactive
same,Potency,[6],inactive
same,Potency,[7],inactive
same,Potency,[8],inactive
same,Potency,[10],inactive
same,Potency,[11],inactive
same,Potency,[12],inactive
same,Potency,[13],inactive
same,Potency,[14],inactive
same,Potency,[15],inactive
same,Potency,[16],inactive
same,Potency,[17],inactive
C/C=C/C=N/NC(=O)c1ccncc1,Potency,[1],inactive
same,Potency,[2],inactive
same,Potency,[3],inactive
same,Potency,[4],inactive
same,Potency,[5],inactive
same,Potency,[6],inactive
same,Potency,[7],inactive
same,Potency,[8],inactive
same,Potency,[10],inactive
same,Potency,[11],inactive
same,Potency,[13],inactive
same,Potency,[14],inactive
same,Potency,[15],inactive
same,Potency,[16],inactive
same,Potency,[17],inactive
C[Si](C)(C)Cl,Potency,[1],inactive
same,Potency,[2],inactive
same,Potency,[3],inactive
same,Potency,[4],inactive
same,Potency,[5],inactive
same,Potency,[6],inactive
same,Potency,[7],inactive
same,Potency,[8],inactive
same,Potency,[10],inactive
same,Potency,[11],inactive
same,Potency,[13],inactive
same,Potency,[14],inactive
same,Potency,[15],inactive
same,Potency,[18],inactive
same,Potency,[16],inactive
same,Potency,[19],inactive
same,Potency,[17],inactive
O=C(O)CCCCCCC(=O)O,Potency,[1],inactive
same,Potency,[2],inactive
same,Potency,[3],inactive
same,Potency,[4],inactive
same,Potency,[5],inactive
same,Potency,[6],inactive
same,Potency,[7],inactive
same,Potency,[8],inactive
same,Potency,[9],inactive
same,Potency,[11],inactive
same,Potency,[12],inactive
same,Potency,[13],inactive
same,Potency,[14],inactive
same,Potency,[15],inactive
same,Potency,[16],inactive
same,Potency,[17],inactive
CN1[C@@H]2CC[C@@H]1CC(OC(=O)C(CO)c1ccccc1)C2 (stereo not given in full),Potency,[1],inactive
same,Potency,[2],inactive
same,Potency,[3],inactive
same,Potency,[4],inactive
same,Potency,[5],inactive
same,Potency,[6],inactive
same,Potency,[7],inactive
same,Potency,[8],inactive
same,Potency,[9],inactive
same,Potency,[10],inactive
same,Potency,[11],inactive
same,Potency,[15],inactive
same,Potency,[16],inactive
same,Potency,[17],inactive
CNCC[C@H](Oc1cccc2ccccc12)c1cccs1,Potency,[1],inactive
same,Potency,[2],inactive
same,Potency,[3],inactive
same,Potency,[4],inactive
same,Potency,[5],inactive
same,Potency,[6],inactive
same,Potency,[7],inactive
same,Potency,[8],inactive
same,Potency,[9],inactive
same,Potency,[12],5.31 µM (active)
same,Potency,[13],9.44 µM (active)
same,Potency,[14],9.44 µM (active)
same,Potency,[16],24.8 µM (active)
same,Potency,[17],7.5 µM (active)
COc1ccccc1OCCNCC(O)COc1cccc2[nH]c3ccccc3c12 (stereo not given),Potency,[1],inactive
same,Potency,[2],inactive
same,Potency,[3],inactive
same,Potency,[4],inactive
same,Potency,[5],inactive
same,Potency,[6],inactive
same,Potency,[7],inactive
same,Potency,[8],inactive
same,Potency,[9],inactive
same,Potency,[11],inactive
same,Potency,[13],29.8 µM (active)
same,Potency,[14],29.8 µM (active)
same,Potency,[18],inactive
same,Potency,[20],inactive
same,Potency,[17],29.8 µM (active)
CC(C)OC(=O)c1cc(C(=O)OC(C)C)cc([N+](=O)[O-])c1,Potency,[1],inactive
same,Potency,[2],inactive
same,Potency,[3],inactive
same,Potency,[4],inactive
same,Potency,[5],inactive
same,Potency,[6],inactive
same,Potency,[7],inactive
same,Potency,[8],inactive
same,Potency,[9],inactive
same,Potency,[11],inactive
same,Potency,[14],55.8 µM (active)
same,Potency,[15],inactive
CN(C)c1ccc(N=NS(=O)(=O)O)cc1,Potency,[1],inactive
same,Potency,[2],inactive
same,Potency,[3],inactive
same,Potency,[4],inactive
same,Potency,[5],inactive
same,Potency,[6],inactive
same,Potency,[7],inactive
same,Potency,[8],inactive
same,Potency,[9],inactive
same,Potency,[11],inactive
same,Potency,[12],22.9 µM (active)
same,Potency,[13],26.1 µM (active)
same,Potency,[14],22 µM (active)
same,Potency,[16],14.4 µM (active)
same,Potency,[19],23.7 µM (active)
CCOC(=O)[C@@](C)(N)Cc1ccc(O)c(O)c1,"fluorescence, % of fluorescein",[1],-0.0378% [at 18.6 µM]
same,"fluorescence, % of fluorescent control",[2],0.186% [at 18.6 µM]
same,activity change,[3],"-0.0329% [at 18.6 µM, stronger effect = higher value]"
same,"fluorescence, % of fluorescent control",[4],0.256% [at 18.6 µM]
same,"fluorescence, % of Rose Bengal",[5],0.0263% [at 18.6 µM]
same,"fluorescence, % of fluorescent control",[6],0.193% [at 18.6 µM]
same,"fluorescence, % of fluorescein control",[7],-0.0478% [at 18.6 µM]
same,"fluorescence, % of fluorescent control",[8],0.0997% [at 18.6 µM]
same,Potency,[10],inactive
same,Potency,[11],inactive
same,Potency,[13],inactive
same,Potency,[14],inactive
same,Potency,[16],inactive
same,Potency,[17],inactive
c1ccc(Nc2cccc3ccccc23)cc1,Potency,[1],inactive
same,Potency,[2],inactive
same,Potency,[3],inactive
same,Potency,[4],inactive
same,Potency,[5],inactive
same,Potency,[6],inactive
same,Potency,[7],inactive
same,Potency,[8],inactive
same,Potency,[9],inactive
same,Potency,[11],44.2 µM (active)
same,Potency,[12],69.5 µM (active)
same,Potency,[13],61.9 µM (active) and 61.1 µM (active)
same,Potency,[14],55.2 µM (active) and 61.1 µM (active)
same,Potency,[16],inactive
same,Potency,[17],69.5 µM (active)
O=C1OC(=O)c2cccc3cccc1c23,Potency,[1],inactive
same,Potency,[2],inactive
same,Potency,[3],inactive
same,Potency,[4],inactive
same,Potency,[5],inactive
same,Potency,[6],inactive
same,Potency,[7],inactive
same,Potency,[8],inactive
same,Potency,[9],inactive
same,Potency,[13],15.5 µM (active)
same,Potency,[14],13.8 µM (active)
same,Potency,[15],inactive
same,Potency,[16],inactive
same,Potency,[17],inactive
O=C1OC(OC(=O)c2cccnc2Nc2cccc(C(F)(F)F)c2)c2ccccc21 (stereo not given),Potency,[1],inactive
same,Potency,[2],inactive
same,Potency,[3],inactive
same,Potency,[4],inactive
same,Potency,[5],inactive
same,Potency,[6],inactive
same,Potency,[7],inactive
same,Potency,[8],inactive
same,Potency,[9],inactive
same,Potency,[10],inactive
same,Potency,[11],inactive
same,Potency,[13],inactive
same,Potency,[14],inactive
same,Potency,[15],inactive
same,Potency,[18],inactive
same,Potency,[16],inactive
same,Potency,[19],inactive
